Laboratory results as given in PubChem BioAssay.
Unmarked numbers belong to inactive results. Activity calls are given as the source filed them. Cut-off read from the data, not from the text of the source, unless noted: active = inhibition above about 44%; inactive = the rest.

Columns and labels:
[1] = target: Nuclear receptor coactivator 1 (Homo sapiens) (UniProt Q15788); assay: NCOA1 GAL4-fusion reporter inhibition – cell-based, luminescence, quadruplicate, confirmation (AID 588820;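 active = mean inhibition above 46.68%, the untreated control wells mean plus 3 SD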;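 note: 0% = DMSO wells and 100% = gossypol 36 µM treated wells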); conditions: HEK293 GAL4-SRC1 luciferase reporter, at 3.6 µM, stronger effect = higher value
[2] = repression of VP16-driven luciferase reporter – cell-based, luminescence, high throughput, counter-screen for SRC1 inhibitor project (AID 588824; in the data active = inhibition above about 25%); conditions: cell-based VP16 transactivation luciferase luminescence; at 3.6 µM; stronger effect = higher value
[3] = StAR promoter reporter inhibitors, counter-screen for LRH-1 inverse agonist project, cell-based, luminescence, high throughput (AID 651611; in the data active = inhibition above about 28%); conditions: StAR promoter luciferase reporter counterscreen, at 3.6 µM, stronger effect = higher value
[4] = target: Nuclear receptor subfamily 5 group A member 2 (Homo sapiens) (UniProt O00482); assay: NR5A2 activity suppression in reporter cells – cell-based, luminescence, confirmation (AID 651613; in the data active = inhibition above about 42%;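 note: HEK293T cells co-transfected with LRH-1 and StAR promoter luciferase reporter; 0% = vehicle wells and 100% = parental cells lacking receptor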); conditions: cell-based LRH-1 luciferase reporter, inverse agonism; at 3.6 µM; stronger effect = higher value
[5] = target: Steroidogenic factor 1 (Homo sapiens) (UniProt Q13285); assay: inverse agonism at SF1 nuclear receptor – cell-based, luminescence, high throughput, counter-screen for LRH-1 inverse agonist project (AID 651614); conditions: cell-based SF1 luciferase reporter, at 3.6 µM, stronger effect = higher value;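 note: cells cotransfected with StAR promoter reporter and SF1 expression vector; 0% = vehicle on cells with receptor and 100% = vehicle on cells lacking receptor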
[6] = compounds suppressing VP16-driven luciferase signal – cell-based, luminescence, high throughput, counter-screen for LRH-1 inverse agonist project (AID 651615; in the data active = inhibition above about 33%); conditions: Gal4-VP16 luciferase reporter cells, at 3.6 µM, stronger effect = higher value

Nuclear receptor coactivator 1 (Homo sapiens), sequence (Q15788 whole entry, looked up, the tested form may be a part): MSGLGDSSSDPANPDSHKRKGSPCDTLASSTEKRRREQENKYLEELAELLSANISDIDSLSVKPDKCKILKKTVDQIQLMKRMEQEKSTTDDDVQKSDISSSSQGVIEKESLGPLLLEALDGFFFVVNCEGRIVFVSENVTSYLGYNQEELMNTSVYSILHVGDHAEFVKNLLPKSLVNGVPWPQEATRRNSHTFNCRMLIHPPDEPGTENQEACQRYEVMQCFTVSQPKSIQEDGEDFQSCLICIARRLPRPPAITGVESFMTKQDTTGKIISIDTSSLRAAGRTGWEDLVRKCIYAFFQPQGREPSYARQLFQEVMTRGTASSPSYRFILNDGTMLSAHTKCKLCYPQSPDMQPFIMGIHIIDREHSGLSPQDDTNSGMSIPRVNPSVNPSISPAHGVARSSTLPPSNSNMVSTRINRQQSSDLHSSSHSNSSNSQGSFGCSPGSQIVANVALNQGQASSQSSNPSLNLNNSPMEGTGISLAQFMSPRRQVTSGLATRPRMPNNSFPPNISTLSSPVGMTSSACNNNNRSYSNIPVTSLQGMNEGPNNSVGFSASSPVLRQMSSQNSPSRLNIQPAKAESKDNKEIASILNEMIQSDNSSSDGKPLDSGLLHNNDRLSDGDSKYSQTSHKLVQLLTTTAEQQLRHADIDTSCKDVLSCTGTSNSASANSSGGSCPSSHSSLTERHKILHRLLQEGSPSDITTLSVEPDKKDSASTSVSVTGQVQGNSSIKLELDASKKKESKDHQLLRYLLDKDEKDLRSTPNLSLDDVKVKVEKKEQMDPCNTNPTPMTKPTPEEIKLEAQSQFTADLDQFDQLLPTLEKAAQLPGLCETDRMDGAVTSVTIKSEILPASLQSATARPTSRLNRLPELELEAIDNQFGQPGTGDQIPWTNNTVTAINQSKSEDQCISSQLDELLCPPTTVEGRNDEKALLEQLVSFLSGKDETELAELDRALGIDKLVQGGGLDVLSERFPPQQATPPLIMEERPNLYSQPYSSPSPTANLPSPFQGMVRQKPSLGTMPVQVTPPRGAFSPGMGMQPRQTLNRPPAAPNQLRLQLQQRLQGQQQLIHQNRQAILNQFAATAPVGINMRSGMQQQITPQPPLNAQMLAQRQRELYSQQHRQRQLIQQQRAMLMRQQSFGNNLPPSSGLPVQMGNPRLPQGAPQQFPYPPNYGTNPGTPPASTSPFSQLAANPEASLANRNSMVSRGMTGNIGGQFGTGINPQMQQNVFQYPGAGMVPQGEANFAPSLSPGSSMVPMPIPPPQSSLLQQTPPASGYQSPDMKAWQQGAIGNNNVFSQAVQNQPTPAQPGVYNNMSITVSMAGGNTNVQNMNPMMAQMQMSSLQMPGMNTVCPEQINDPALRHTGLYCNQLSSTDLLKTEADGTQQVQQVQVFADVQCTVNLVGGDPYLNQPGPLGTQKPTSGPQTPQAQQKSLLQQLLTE
Nuclear receptor subfamily 5 group A member 2 (Homo sapiens), sequence (O00482 whole entry, looked up): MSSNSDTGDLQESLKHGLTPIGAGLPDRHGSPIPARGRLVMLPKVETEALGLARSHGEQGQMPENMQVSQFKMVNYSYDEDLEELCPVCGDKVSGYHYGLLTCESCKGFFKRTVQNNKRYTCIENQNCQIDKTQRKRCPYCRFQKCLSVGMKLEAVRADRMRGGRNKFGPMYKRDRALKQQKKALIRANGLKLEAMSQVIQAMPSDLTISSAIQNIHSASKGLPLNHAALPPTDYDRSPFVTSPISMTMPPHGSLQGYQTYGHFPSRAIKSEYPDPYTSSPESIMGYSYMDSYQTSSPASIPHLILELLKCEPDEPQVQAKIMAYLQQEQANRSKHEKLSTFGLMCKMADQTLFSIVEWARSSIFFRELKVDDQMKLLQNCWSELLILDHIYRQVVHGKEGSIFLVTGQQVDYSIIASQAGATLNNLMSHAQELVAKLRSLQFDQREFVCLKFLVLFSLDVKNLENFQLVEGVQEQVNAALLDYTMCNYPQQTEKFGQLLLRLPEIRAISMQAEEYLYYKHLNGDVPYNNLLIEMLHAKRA
Steroidogenic factor 1 (Homo sapiens), sequence (Q13285 whole entry, looked up, the tested form may be a part): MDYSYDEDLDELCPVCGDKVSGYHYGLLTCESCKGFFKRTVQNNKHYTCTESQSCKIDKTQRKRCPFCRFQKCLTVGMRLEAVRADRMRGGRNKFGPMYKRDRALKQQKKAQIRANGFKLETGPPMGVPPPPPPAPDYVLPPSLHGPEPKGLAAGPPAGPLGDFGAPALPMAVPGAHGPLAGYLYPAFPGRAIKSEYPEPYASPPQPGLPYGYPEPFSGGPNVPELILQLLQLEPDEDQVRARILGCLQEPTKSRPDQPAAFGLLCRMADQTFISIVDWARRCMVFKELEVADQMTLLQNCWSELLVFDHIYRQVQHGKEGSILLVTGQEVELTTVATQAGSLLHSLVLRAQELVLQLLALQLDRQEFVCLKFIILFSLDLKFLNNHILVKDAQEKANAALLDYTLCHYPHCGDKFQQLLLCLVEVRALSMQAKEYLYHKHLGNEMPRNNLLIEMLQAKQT

Row | Structure (SMILES) | inhibition [1] [%] | inhibition [2] | inhibition [3] [%] | inhibition [4] | inhibition [5] | inhibition [6]
1 | CC1(c2ccc3ccccc3c2)NC(=O)N(CC(=O)N2CCN(Cc3ccccc3)CC2)C1=O (configuration not stated) | -20.6 | 37.1% (active) | 12.2 | 55.8% (active) | 58% (active) | 48.8% (active)
2 | Cc1c(C(C)C)c(=O)n(-c2ccc(S(=O)(=O)NCc3ccccc3)cc2)n1C | -18.5 | 30.9% (active) | 16.5 | 54.3% (active) | 55.1% (active) | 44.1% (active)
3 | Clc1ccc(-c2nnc(CSc3nnc(-c4cccs4)n3Cc3ccccc3)o2)cc1 | -0.02 | 30.5% (active) | 5.56 | 51.7% (active) | 48.9% (active) | 41.6% (active)
4 | O=C1c2cccc3cc([N+](=O)[O-])cc(c23)C(=O)N1CCN1CCCC1 | -86.9 | 42.6% (active) | 13.3 | 91.6% (active) | 68.6% (active) | 64.2% (active)
5 | CCCCCCCCNc1ncnc2ccccc12 | -40.4 | 29.4% (active) | 22.2 | 63.7% (active) | 56.2% (active) | 63.4% (active)
6 | CC1(C)CC(N2CCCC2)=CC(=[N+]2CCCCC2)C1 | -1.69 | 31% (active) | 21.4 | 64.8% (active) | 54.3% (active) | 52.5% (active)
7 | O=C(N/N=C/c1ccc(O)cc1)c1ccc(COc2cc(Cl)ccc2Cl)o1 | -2.22 | 30.3% (active) | 22.3 | 42.3% (active) | 47.1% (active) | 57.9% (active)
